Assay outcomes as filed in PubChem BioAssay.
FMDV inh – High Throughput Screening for Foot and Mouth Disease Virus Antivirals; FMDV antiviral cell-based qHTS; Potency, µM (series often up to 57.9 µM), for inactives: at the top dose activity change, negative = inhibition, most hits filed as inhibitors; 410,000 tested, 1.2% active; AID 1159524, 2015; calls by dose curve; tested in HEK293T cells; note: read-out not given here; potency is the fitted concentration of half-maximal effect; % is set by controls: 0 for no effect and ±100 for the full control effect; nearly all actives have a fitted effect of over 45% in size
MARV entry inh – qHTS for inhibitors of binding or entry into cells for Marburg Virus | AID 540276, 2011 | 300,000 tested, 1.8% active | Potency, µM (top dose mostly 37.8 µM), inactives show top-dose activity change, negative = inhibition, most hits filed as inhibitors | Marburg virus pseudotyped entry inhibition, cell reporter; calls by dose curve; tested in HEK293 cells; note: potency is the fitted concentration of half-maximal effect; % is set by controls: 0 for no effect and ±100 for the full control effect
LASV entry inh – qHTS for Inhibitors of binding or entry into cells for Lassa Virus; Lassa virus pseudotype entry inhibition, cell reporter; Potency, µM (highest dose often 37.9 µM), for the others: at the top dose activity change, negative = inhibition, most hits filed as inhibitors; 300,000 tested, 1.2% active; AID 540256, 2011; calls by dose curve; tested in HEK293 cells; note: potency is the fitted concentration of half-maximal effect; % is set by controls: 0 for no effect and ±100 for the full control effect; nearly all actives have a fitted effect of over 50% in size
SARS PLP yeast – qHTS of Yeast-based Assay for SARS-CoV PLP | Potency, µM (doses to about 32.9 µM), for the others: top-dose activity, positive = growth rescue, most hits filed as activators | 330,000 tested, 0.19% active | S. cerevisiae expressing SARS-CoV PLpro, growth rescue; calls by dose curve; note: potency is the fitted concentration of half-maximal effect; 0% is about no effect; nearly all actives have a fitted effect of over 55% in size
HCV inh – qHTS Assay for Inhibitors of Hepatitis C Virus (HCV) | Huh7.5.1 HCVcc-Cre infection, luciferase reporter, 44 h | 340,000 tested, 3.4% active | Potency, µM (doses to about 41.8 µM), inactives show at the top dose activity change, negative = inhibition, hits mostly inhibitors; active = well fitted inhibition curve with a large enough effect; inconclusive = small, poorly fitted or top-dose-only effect, or another doubt; inactive = no such curve, though single readings can be large or run the other way; note: potency is the fitted concentration of half-maximal effect; % is set by controls: 0 for no effect and ±100 for the full control effect
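Cells (1,000/well) were plated 4 h before compound, then infected with HCVcc-Cre virus (~0.5 moi). After 44 h further culture, infection was read as luciferase luminescence following a 15 min substrate incubation at room temperature.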
HCMV inh – qHTS Assay for inhibitors of the human cytomegalovirus (HCMV); 410,000 tested, 4.5% active; AID 1259415, 2018; HFF cells, HCMV-luciferase reporter, 72 h; hits give low values; activity change, negative = inhibition, % at 57.5 µM; in the data active = activity change below about -60%; inconclusive = no clear call, values can overlap the other calls; inactive = above about -39%; note: % is set by controls: 0 for no effect and ±100 for the full control effect
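Human foreskin fibroblasts infected with luciferase-reporter HCMV at MOI 1 PFU/cell, compounds at two doses. Luciferase measured 72 h post infection; normalized to buffer-only basal and Salinomycin (10uM) controls.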
* = called active by the depositor; ? = inconclusive; / = not tested or not shown; [ ] = another dose, or the depositor's remark. Sampled rows, rich in hits. Any-hit rate of the full collection: about 8%.

SMILES	FMDV inh	MARV entry inh	LASV entry inh	SARS PLP yeast	HCV inh	HCMV inh
CS(=O)(=O)c1nc(-c2ccc(Br)cc2)cc(-c2ccccc2)c1C#N	?	?	5.8µM*	5.5%	?	-98.8*
Cc1scc(C(=O)NNC(=S)NC(C)c2ccccc2)c1C (stereo not given)	-0.7%	-7.6%	-12.2%	?	-14.3%	-77.6*
Cc1cccc(NS(=O)(=O)c2ccc(C)c(C(=O)OCC(=O)Nc3cc(C)on3)c2)c1	24.6%	?	4.47µM*	-0.2%	-24.5%	-39.2
COc1cc(OC)c(OC)cc1/C=N/Nc1nc2ccccc2[nH]1	-8.5%	/	/	0.2%	-8.2%	2.5
CCCC(=O)Nc1nc2ccc(S(=O)(=O)N3CCCCC3)cc2s1	10.9%	/	/	11.7%	?	-28.0
COC(=O)C1CN(C(=O)COc2ccc(Cl)cc2C)c2ccccc2O1 (stereo not given)	3.2%	15.1%[46.1 µM]	19.5%[46.1 µM]	-7.7%	5.1%	-61.0*
CCOc1cc(C(=O)Nc2cc(C)ccc2C)ccc1OCC(=O)N1CCCCC1	0.0%	-0.2%	6.8%	16.6%	-17.6%	-70.7*
CCN1CCN(CCNC(=O)c2ccc(/C=C3/Sc4ccccc4N(Cc4ccccc4C)C3=O)cc2)CC1	0.9%	/	/	-2.3%	6.31µM*	-62.6*
Cc1c([N+](=O)[O-])c2ccc(O)cc2n1-c1ccccc1	-2.3%	/	/	0.2%	?	-67.7*
COc1cnc(-c2ccccn2)nc1Oc1cccc(C(F)(F)F)c1	/	/	/	8.2%	/	-99.4*
Cc1ccc(N2C(=O)c3[nH]nc(-c4ccc(Cl)cc4)c3C2c2ccc(F)cc2)cc1 (stereo not given)	?	?	?	/	/	-105.4*
CCn1ncc(Br)c1C(=O)Nc1ccc(Cl)cn1	-8.1%	3.6%	-1.5%	3.8%	15.3%	-64.7*
Cc1cc(N=Cc2c(O)n(-c3cccc(Cl)c3)c(=O)c3ccccc23)no1	-18.2%	-24.7%	?	17.2%	15.6%	-60.2*
O=C(NCCN1C(=O)S/C(=C\c2ccc(OC(F)F)cc2)C1=O)C1=COCCO1	-13.9%	?	?	-3.9%	11.2µM*	/
O=C(Nc1nc(-c2ccc(F)cc2)cs1)C1CCN(C(=O)c2ccc(F)cc2)CC1	11.2µM*	11.2µM*	-28.0%[46.1 µM]	0.8%	?	-79.9*
O=C(Nc1cccc(-c2csc(Nc3ccc(Cl)cc3)n2)c1)c1ccccc1	-7.3%	/	/	-5.0%	?	-22.4
CCOc1ncccc1C(=O)Nc1cc(C(F)(F)F)ccc1N1CCOCC1	-17.4%	/	/	-1.8%	-26.6%	-67.2*
Cc1cc(C)cc(NC(=O)CSc2oc(-c3ccco3)nc2S(=O)(=O)c2ccc(Cl)cc2)c1	-0.7%	?	0.3%[46.1 µM]	/	/	-61.6*
Cc1ccc2nc(NC(=O)c3ccco3)sc2c1	-79.5%	4.47µM*	1µM*	-15.8%	-2.2%	?
CC12CCC3C(CC3(C)C)C(C)(CCC1=O)O2 (stereo not given)	-3.5%	/	/	/	/	/
CCn1c(SCC(=O)N2CCC(C)CC2)nc2c([nH]c3ccccc32)c1=O	-26.5%	/	/	/	/	-10.1
Cc1cc(C)n(-c2nc3ccccc3nc2Nc2cccc(C(=O)NCCc3ccccc3)c2)n1	-17.6%	3.5%[46.1 µM]	4.3%[46.1 µM]	/	/	14.0
CCOc1ccc(-n2c(SCC(=O)Nc3cc(C)on3)nc3c([nH]c4ccccc43)c2=O)cc1	-15.8%	/	-18.4%[46.1 µM]	3.9%	22.4µM*	-35.1
O=C1OCC2=Nc3cccc4cccc(c34)N12	/	/	/	/	/	0.1
CCNCc1cc(Cl)c(OCc2ccccc2)c(OCC)c1	0.0%	?	?	0.0%	?	?
SMILES	FMDV inh	MARV entry inh	LASV entry inh	SARS PLP yeast	HCV inh	HCMV inh
Oc1ccc(-c2n[nH]c(=S)n2-c2ccc3c(c2)OCCO3)c(O)c1	2µM*	?	?	-9.5%	-25.4%	-101.1*
Cc1cccc2nc(-c3ccccn3)c(Nc3ccc(F)cc3)n12	?	?	?	/	/	-97.2*
Cc1ccc(Cl)cc1-n1ncc2c(N3CCCCCC3)ncnc21	20µM*	/	?	/	/	-35.3
COc1ccc(/C=N/NC(=O)c2[nH]c3ccc(C)cc3c2-c2ccccc2)c(C(=O)O)c1OC	5.9%	-15.7%[46.1 µM]	-5.4%	-0.6%	-10.6%	-18.3
COc1ccc(-n2ncc3c(N4CCN(c5cccc(C)c5C)CC4)ncnc32)cc1	?	/	/	4.2%	-0.6%	-22.0
CC1(C)CC(=O)C2=C(C1)O[C@@]1(CCCCN3C(=O)c4ccccc4C3=O)Cc3cc(C#N)ccc3C2O1	/	/	/	1.8%[6.58 µM]	/	/
O=C(OC1CCN(CCCl)CC1)C(c1ccccc1)c1ccccc1	15.8µM*	10µM*	/	/	31.6µM*	?
CCN1CCCC1CNC(=O)C1CCN(Cc2nc(-c3cccc(Br)c3)oc2C)CC1 (stereo not given)	-19.5%	3.55µM*	11.2µM*	-11.6%	2.51µM*	/
COC(=O)C/C=C/[C@@H](C)[C@@H](/C=N/OC[C@@H](C)[C@H](OCc1ccccc1)C(C)C)NS(=O)(=O)c1ccc(C)cc1	/	-14.2%[14.2 µM]	?	0.9%	-14.7%[8.37 µM]	/
COc1ccc(Nc2cc(C(=O)N3CCc4ccccc4C3)c3ccccc3n2)c(OC)c1	-12.7%	/	/	9.3%	10µM*	-23.0
CNC(=S)N(CCCO)Cc1cc2cc3c(cc2[nH]c1=O)OCO3	-24.4%	/	/	0.0%	22.0%	-1.4
CC(C)C(=O)Nc1ncc(Cc2ccc(Cl)cc2)s1	-20.4%	-24.2%[46.1 µM]	-17.2%	-0.7%	-16.9%	-29.5
CCOc1ncccc1C(=O)NCCCSc1ccccc1	-21.7%	?	-4.3%	0.1%	-11.0%	-23.9
Cc1cc(NC(=O)CCN2C(=O)c3ccccc3C2=O)no1	-19.4%	3.8%	3.9%	0.9%	7.6%	11.2
O=C(NCC1CCCO1)c1cc2c([nH]c3ccccc32)c(-c2cccc(Cl)c2)n1 (stereo not given)	?	/	/	-17.0%	1.26µM*	/
Cc1noc2ncnc(N3CCN(c4cccc(Cl)c4)CC3)c12	25.1µM*	/	/	-1.0%	10µM*	-71.6*
CCSc1nnc(NC(=O)[C@@H](NC(=O)c2ccc(C(C)(C)C)cc2)C(C)C)s1	-24.0%	-2.1%	-4.2%	-21.4%	20.5%	-24.0
N#C/C(=C/C=C/c1ccccc1)C(=O)Nc1ccccc1	30.2%	2.91µM*	?	9.3%	-8.7%	5.1
CC(C)(C)c1ccc(-n2ncc3c2CCCC3NC(=O)c2csnn2)cc1 (stereo not given)	-22.2%	-0.1%	-11.0%	3.7%	4.9%	-7.5
O=C(NC1CCCC1)C(c1ccc(F)cc1)N(Cc1ccc(F)cc1)C(=O)c1ccn[nH]1 (stereo not given)	-7.6%	10.2%	10.8%	-0.1%	10.5%	-30.8
COc1ccc(C(=O)Nc2oc(-c3ccccc3)c(-c3ccccc3)c2C#N)cc1OC	/	-0.5%	-22.9%	0.6%	11.2µM*	11.9
